Binding signal data for 1 sequence are collected here from article PMC7862700, “An all-to-all approach to the identification of sequence-specific readers for epigenetic DNA modifications on cytosine”.

Common to all, as to test: DAPPL (digital affinity profiling via proximity ligation, sequencing); 10 mM Tris-HCl pH 7.5, 50 mM NaCl, 1 mM DTT, 4% glycerol, room temperature, 30 min; GST-TFs on glutathione beads, 16-mer random dsDNA library, 0.1% formaldehyde crosslink after washing; high values mean tight binding
One experiment addresses T1, FEV (Homo sapiens, UniProt Q99581 1-238).
T1 sequence: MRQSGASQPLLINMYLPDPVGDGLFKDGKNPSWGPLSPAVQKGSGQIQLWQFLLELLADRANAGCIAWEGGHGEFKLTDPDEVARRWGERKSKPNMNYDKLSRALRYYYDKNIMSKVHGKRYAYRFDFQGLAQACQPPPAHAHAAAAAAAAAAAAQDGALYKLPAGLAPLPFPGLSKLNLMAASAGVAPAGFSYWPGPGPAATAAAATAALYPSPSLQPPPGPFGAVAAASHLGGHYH
To be noted: protein: recombinant; tags: N-terminal GST; dsDNA, one strand shown. In outline: (§1)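 After expression in yeast as GST fusions, human transcription factors were bound to glutathione beads, DNA-barcoded and mixed with a tag-only sample. The pools were incubated with 200 nmole of a 16-mer random double-stranded DNA library in Tris/NaCl/DTT/glycerol buffer (30 min, room temperature), washed and crosslinked with 0.1% formaldehyde. Proximity ligation with BsaI/T4 ligase ran for 1 h at 37 °C, before PCR amplification and sequencing on an Illumina NextSeq500. Binding signal is a hexamer's read frequency for a factor divided by its frequency for the tag-only sample.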

In the next experiment the target is ETV5 (Homo sapiens, UniProt P41161 1-510). To be noted: protein: recombinant; tags: N-terminal GST; dsDNA, one strand shown. In outline:
as §1

In a further experiment the target is HSF1 (Homo sapiens, UniProt Q00613 1-529). To be noted: protein: recombinant; tags: N-terminal GST; chain copies: 3; dsDNA, one strand shown. In outline: as §1
The target of the next experiment is T2, SPIC (Homo sapiens, UniProt Q8N5J4 1-248).
T2 sequence: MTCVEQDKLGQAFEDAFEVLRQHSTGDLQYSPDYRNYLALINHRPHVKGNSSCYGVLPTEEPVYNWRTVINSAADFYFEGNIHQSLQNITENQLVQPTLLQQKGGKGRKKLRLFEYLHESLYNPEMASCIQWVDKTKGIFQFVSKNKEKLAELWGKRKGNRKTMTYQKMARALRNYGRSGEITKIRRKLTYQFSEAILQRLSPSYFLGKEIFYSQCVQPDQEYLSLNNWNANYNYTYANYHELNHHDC
To be noted: protein: recombinant; tags: N-terminal GST; dsDNA, one strand shown. In outline:
as §1

In another experiment the target is ELF4 (Homo sapiens, UniProt Q99607 1-663). To be noted: protein: recombinant; tags: N-terminal GST; dsDNA, one strand shown. In outline: as §1
The target in another experiment is T3, ELK4 (Homo sapiens, UniProt P28324-2 1-405).
T3 sequence: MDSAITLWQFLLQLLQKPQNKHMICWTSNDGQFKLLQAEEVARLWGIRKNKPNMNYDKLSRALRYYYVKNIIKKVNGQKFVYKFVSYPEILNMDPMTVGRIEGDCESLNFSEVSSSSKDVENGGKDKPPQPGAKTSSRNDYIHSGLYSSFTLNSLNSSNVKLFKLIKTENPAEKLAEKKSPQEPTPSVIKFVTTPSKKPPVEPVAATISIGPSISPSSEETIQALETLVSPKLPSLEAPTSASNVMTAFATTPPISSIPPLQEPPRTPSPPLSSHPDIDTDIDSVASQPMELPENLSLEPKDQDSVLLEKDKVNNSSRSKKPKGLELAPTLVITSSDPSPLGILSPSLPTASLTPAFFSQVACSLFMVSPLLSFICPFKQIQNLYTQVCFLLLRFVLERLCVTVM
To be noted: protein: recombinant; tags: N-terminal GST; dsDNA, one strand shown. In outline:
as §1

In another experiment the target is T4, ETV2 (Homo sapiens, UniProt O00321 1-342).
T4 sequence: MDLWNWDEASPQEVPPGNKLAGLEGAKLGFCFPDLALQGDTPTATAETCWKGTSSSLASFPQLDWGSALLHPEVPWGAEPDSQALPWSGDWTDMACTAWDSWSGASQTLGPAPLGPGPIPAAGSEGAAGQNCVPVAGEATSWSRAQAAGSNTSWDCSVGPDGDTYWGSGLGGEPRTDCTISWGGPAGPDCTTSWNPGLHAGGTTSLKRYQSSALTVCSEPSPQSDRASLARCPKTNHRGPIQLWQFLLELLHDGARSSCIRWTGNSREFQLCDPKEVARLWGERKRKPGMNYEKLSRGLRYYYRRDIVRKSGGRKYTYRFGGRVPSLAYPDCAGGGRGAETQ
To be noted: protein: recombinant; tags: N-terminal GST; dsDNA, one strand shown. In outline:
as §1

For the next experiment, the target named is T5, ELF3 (Homo sapiens, UniProt P78545 1-371).
T5 sequence: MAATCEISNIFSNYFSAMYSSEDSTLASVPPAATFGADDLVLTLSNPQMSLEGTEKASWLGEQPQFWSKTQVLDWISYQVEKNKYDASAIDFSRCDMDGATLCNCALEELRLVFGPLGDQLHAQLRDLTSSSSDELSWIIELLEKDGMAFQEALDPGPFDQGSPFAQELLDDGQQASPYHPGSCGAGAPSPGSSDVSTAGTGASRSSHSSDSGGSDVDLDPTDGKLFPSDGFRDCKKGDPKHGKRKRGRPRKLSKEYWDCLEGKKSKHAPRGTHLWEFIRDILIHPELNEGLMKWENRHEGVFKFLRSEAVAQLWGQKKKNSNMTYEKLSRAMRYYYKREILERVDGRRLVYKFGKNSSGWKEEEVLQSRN
To be noted: protein: recombinant; tags: N-terminal GST; dsDNA, one strand shown. In outline:
as §1

The target in a further experiment is CRX (Homo sapiens, UniProt O43186 1-299). To be noted: protein: recombinant; tags: N-terminal GST; dsDNA, one strand shown. The method in brief:
as §1

The target in another experiment is ETV1 (Homo sapiens, UniProt P50549 1-477). To be noted: protein: recombinant; tags: N-terminal GST; dsDNA, one strand shown. In outline: as §1
The next experiment concerns the target T6, ERF (Homo sapiens, UniProt P50548 1-548).
T6 sequence: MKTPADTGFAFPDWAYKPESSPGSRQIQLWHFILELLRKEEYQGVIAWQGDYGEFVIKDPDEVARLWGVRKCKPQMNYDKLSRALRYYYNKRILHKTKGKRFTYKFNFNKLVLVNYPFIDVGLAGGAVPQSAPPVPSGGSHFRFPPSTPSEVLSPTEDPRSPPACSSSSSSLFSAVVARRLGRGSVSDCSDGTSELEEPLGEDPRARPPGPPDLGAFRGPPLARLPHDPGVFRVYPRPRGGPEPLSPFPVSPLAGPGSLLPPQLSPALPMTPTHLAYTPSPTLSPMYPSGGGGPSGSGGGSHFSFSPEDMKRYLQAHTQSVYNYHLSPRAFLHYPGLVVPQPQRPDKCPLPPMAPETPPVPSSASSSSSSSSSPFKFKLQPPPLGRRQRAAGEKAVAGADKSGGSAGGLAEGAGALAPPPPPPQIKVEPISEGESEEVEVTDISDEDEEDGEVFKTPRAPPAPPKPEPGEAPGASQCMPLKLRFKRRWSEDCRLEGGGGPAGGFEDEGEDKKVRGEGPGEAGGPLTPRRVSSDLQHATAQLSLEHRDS
To be noted: protein: recombinant; tags: N-terminal GST; dsDNA, one strand shown. The method in brief:
as §1

In a further experiment the target is T7, ETV3L (Homo sapiens, UniProt Q6ZN32 1-361).
T7 sequence: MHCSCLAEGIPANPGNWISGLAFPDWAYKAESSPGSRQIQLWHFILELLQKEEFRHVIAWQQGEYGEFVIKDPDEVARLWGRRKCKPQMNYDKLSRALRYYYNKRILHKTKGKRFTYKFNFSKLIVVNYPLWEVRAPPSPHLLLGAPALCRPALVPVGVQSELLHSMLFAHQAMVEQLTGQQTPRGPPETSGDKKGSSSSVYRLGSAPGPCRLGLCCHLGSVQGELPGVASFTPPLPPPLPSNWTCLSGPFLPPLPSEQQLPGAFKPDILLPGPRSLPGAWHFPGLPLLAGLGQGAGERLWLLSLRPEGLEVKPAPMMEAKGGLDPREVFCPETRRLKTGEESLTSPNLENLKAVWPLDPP
To be noted: protein: recombinant; tags: N-terminal GST; dsDNA, one strand shown. In outline: as §1

The next experiment has as its target T8, ETS2 (Homo sapiens, UniProt P15036 1-469).
T8 sequence: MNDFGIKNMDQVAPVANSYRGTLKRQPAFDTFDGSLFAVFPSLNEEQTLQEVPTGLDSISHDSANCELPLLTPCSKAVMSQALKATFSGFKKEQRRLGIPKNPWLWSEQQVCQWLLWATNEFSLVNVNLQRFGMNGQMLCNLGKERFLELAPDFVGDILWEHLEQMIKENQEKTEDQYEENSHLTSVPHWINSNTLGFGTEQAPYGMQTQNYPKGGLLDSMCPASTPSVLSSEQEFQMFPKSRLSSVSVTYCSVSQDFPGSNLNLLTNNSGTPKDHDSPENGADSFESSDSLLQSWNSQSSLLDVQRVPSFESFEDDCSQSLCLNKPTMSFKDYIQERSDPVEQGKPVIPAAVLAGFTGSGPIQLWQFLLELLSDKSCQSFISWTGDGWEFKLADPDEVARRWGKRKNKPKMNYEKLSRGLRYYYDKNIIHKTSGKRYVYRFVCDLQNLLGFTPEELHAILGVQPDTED
To be noted: protein: recombinant; tags: N-terminal GST; dsDNA, one strand shown. The method in brief: as §1

The target of the next experiment is T9, SPDEF (Homo sapiens, UniProt O95238 1-335).
T9 sequence: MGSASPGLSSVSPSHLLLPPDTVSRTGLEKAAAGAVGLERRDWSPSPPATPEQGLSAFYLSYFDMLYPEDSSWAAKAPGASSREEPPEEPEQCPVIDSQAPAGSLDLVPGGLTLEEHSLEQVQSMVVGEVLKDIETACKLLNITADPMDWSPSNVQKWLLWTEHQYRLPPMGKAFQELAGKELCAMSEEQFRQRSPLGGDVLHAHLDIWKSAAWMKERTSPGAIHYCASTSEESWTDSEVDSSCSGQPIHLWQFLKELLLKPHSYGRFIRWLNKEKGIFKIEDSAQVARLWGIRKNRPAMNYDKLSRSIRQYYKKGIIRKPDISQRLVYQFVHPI
To be noted: protein: recombinant; tags: N-terminal GST; dsDNA, one strand shown. The method in brief: as §1

The target in another experiment is T10, ETV7 (Homo sapiens, UniProt Q9Y603 1-341).
T10 sequence: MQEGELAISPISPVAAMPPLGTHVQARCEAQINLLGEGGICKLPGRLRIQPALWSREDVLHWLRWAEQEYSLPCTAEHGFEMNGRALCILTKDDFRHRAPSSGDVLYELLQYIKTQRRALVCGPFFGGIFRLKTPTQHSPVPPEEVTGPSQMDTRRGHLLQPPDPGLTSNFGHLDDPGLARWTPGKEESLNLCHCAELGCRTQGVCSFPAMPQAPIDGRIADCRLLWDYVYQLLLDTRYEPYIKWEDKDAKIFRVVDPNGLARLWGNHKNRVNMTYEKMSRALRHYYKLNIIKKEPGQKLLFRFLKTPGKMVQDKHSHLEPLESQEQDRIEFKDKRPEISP
To be noted: protein: recombinant; tags: N-terminal GST; dsDNA, one strand shown. In outline:
as §1

The target in the next experiment is T11, ELF5 (Homo sapiens, UniProt Q9UKW6-2 1-255).
T11 sequence: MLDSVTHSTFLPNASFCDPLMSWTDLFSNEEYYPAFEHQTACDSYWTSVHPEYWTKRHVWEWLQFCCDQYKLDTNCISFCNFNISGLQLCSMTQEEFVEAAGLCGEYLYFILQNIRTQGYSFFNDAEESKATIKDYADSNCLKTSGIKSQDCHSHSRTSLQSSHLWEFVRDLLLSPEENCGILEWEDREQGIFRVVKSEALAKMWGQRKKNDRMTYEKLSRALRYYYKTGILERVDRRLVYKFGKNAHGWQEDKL
To be noted: protein: recombinant; tags: N-terminal GST; dsDNA, one strand shown. The method in brief: as §1

In another experiment the target is T12, ETV3 (Homo sapiens, UniProt P41162-2 1-143).
T12 sequence: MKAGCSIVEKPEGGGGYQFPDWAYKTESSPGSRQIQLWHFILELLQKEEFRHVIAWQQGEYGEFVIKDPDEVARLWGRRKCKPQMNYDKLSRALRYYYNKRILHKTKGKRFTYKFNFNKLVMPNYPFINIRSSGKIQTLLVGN
To be noted: protein: recombinant; tags: N-terminal GST; dsDNA, one strand shown. The method in brief:
as §1

The next experiment addresses ETV6 (Homo sapiens, UniProt P41212 1-452). To be noted: protein: recombinant; tags: N-terminal GST; dsDNA, one strand shown. In outline: as §1

ETV6, sequence (P41212 whole entry): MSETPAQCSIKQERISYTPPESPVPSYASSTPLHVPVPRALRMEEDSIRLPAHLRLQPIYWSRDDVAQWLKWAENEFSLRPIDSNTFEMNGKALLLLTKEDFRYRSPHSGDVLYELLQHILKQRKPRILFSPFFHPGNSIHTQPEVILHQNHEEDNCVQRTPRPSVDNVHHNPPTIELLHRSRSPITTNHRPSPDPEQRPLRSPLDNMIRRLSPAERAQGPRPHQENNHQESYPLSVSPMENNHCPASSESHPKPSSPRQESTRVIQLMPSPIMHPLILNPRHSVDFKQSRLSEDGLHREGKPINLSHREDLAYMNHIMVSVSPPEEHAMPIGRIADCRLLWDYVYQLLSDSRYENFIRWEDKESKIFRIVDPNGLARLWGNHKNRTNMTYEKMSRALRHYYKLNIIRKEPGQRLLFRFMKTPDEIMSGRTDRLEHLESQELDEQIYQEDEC
CRX, sequence (O43186 whole entry): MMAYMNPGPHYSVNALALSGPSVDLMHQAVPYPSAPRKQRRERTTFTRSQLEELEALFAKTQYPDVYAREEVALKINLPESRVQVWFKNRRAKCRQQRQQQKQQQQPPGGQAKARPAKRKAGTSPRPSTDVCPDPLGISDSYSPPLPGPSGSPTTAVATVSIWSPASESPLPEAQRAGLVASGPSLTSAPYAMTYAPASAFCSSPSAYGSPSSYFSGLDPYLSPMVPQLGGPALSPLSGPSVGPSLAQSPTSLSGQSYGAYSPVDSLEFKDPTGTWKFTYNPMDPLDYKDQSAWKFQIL
HSF1, sequence (Q00613 whole entry): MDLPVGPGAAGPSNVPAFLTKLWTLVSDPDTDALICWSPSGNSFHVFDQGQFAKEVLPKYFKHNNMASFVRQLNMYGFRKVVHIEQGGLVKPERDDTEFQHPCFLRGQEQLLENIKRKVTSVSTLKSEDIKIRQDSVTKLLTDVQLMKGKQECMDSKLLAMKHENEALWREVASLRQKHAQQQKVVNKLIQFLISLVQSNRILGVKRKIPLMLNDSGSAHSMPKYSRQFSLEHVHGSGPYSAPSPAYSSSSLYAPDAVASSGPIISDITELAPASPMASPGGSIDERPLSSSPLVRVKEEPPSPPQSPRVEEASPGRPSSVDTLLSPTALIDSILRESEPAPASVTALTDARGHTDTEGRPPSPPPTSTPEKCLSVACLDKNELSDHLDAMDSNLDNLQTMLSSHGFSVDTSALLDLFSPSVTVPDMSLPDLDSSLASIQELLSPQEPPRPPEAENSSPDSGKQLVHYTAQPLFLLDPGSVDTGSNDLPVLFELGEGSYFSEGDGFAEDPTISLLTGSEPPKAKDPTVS
ELF4, sequence (Q99607 whole entry): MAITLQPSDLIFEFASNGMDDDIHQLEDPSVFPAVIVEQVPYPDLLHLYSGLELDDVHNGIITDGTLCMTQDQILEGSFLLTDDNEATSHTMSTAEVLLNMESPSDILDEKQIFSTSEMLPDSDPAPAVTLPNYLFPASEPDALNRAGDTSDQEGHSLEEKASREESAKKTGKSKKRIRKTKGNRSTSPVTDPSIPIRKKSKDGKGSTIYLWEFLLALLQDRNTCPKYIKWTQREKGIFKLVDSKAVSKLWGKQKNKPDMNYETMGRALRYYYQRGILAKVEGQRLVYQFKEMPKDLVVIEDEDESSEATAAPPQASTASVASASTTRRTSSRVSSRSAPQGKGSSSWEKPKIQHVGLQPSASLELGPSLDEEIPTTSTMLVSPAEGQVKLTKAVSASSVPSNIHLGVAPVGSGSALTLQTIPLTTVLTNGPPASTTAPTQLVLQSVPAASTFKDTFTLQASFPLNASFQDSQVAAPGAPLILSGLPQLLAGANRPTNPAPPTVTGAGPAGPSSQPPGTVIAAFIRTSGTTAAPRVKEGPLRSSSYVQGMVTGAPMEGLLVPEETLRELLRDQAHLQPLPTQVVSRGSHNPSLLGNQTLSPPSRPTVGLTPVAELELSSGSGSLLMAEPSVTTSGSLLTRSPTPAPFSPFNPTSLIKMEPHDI
ETV5, sequence (P41161 whole entry): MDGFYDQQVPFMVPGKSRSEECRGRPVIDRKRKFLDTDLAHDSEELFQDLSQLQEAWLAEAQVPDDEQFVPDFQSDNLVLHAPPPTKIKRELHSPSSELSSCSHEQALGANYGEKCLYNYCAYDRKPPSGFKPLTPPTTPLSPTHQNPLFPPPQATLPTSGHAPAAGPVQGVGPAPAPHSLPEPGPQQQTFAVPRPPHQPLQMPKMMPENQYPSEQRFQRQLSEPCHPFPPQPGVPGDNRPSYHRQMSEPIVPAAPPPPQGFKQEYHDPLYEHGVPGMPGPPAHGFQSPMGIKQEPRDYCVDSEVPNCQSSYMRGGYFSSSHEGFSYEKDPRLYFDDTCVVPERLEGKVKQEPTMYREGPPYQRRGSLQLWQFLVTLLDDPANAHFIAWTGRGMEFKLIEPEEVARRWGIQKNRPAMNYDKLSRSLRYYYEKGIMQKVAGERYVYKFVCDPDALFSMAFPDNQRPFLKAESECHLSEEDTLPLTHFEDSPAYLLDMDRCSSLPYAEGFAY
ETV1, sequence (P50549 whole entry): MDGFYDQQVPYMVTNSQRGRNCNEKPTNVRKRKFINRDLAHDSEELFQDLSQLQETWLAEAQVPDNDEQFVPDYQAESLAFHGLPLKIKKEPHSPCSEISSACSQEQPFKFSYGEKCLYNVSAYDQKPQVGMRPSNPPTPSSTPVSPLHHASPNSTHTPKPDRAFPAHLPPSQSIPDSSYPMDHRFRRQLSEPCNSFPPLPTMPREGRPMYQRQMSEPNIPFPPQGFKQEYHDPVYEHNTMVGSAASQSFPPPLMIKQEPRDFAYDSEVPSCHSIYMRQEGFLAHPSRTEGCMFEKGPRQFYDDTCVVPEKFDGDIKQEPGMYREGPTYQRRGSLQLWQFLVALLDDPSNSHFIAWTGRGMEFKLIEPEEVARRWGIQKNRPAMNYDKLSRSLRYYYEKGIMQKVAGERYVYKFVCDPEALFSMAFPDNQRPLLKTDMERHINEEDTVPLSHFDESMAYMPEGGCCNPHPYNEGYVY

Consider ATCCGC, for which the binding signal in the experiment with FEV is 2.09 fold enrichment (6-mer frequency, TF over GST control); in the experiment with ETV5, 1.78 fold enrichment (6-mer frequency, TF over GST control); with HSF1 it was 1.58 fold enrichment (6-mer frequency, TF over GST control); in the experiment with SPIC, 1.68 fold enrichment (6-mer frequency, TF over GST control); with ELF4 it was 1.65 fold enrichment (6-mer frequency, TF over GST control); in the experiment with ELK4 it was 1.6 fold enrichment (6-mer frequency, TF over GST control). Also, the binding signal in the experiment with ETV2 is 1.9 fold enrichment (6-mer frequency, TF over GST control); in the experiment with ELF3, 1.62 fold enrichment (6-mer frequency, TF over GST control); with CRX it was 2.06 fold enrichment (6-mer frequency, TF over GST control); with ETV1, 1.8 fold enrichment (6-mer frequency, TF over GST control); with ERF it was 1.71 fold enrichment (6-mer frequency, TF over GST control); with ETV3L it was 1.84 fold enrichment (6-mer frequency, TF over GST control). The binding signal with ETS2 is 1.89 fold enrichment (6-mer frequency, TF over GST control); with SPDEF, 2.36 fold enrichment (6-mer frequency, TF over GST control); with ETV7, 1.79 fold enrichment (6-mer frequency, TF over GST control); in the experiment with ELF5, 2.26 fold enrichment (6-mer frequency, TF over GST control); in the experiment with ETV3, 1.92 fold enrichment (6-mer frequency, TF over GST control); in the experiment with ETV6, 1.66 fold enrichment (6-mer frequency, TF over GST control).
